In PubChem BioAssay (NCATS):
Inconclusive results are not listed. Values without a mark were called inactive. Calls of active or inactive are those of the source. The call rests on the fitted dose curve; in most records, active means well fitted inhibition curve with a large enough effect; inconclusive means small, poorly fitted or top-dose-only effect; inactive means flat fitted curve, though single readings scatter. Non-standard residues stand in square brackets, D forms with d. Residues, ends and D or L forms follow the SMILES beside them. Orn = NCCC[C@H](N)C(=O)O

The compounds below were run against Voltage-gated inwardly rectifying potassium channel KCNH2 (Homo sapiens) (UniProt Q12809) (assay: qHTS Assay for Small Molecule Inhibitors of the Human hERG Channel Activity (AID 588834;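 further: lower thallium flux fluorescence means stronger hERG block; nearly all actives have a fitted effect of over 50% in size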; on activity change, negative = inhibition: top concentration of the series differs between compounds)). Conditions: U2OS BacMam hERG, FluxOR thallium flux fluorescence; series mostly up to 46.1 µM; activity change, negative = inhibition: at the top concentration.
Chain of Voltage-gated inwardly rectifying potassium channel KCNH2 (Homo sapiens) (Q12809 whole entry, looked up): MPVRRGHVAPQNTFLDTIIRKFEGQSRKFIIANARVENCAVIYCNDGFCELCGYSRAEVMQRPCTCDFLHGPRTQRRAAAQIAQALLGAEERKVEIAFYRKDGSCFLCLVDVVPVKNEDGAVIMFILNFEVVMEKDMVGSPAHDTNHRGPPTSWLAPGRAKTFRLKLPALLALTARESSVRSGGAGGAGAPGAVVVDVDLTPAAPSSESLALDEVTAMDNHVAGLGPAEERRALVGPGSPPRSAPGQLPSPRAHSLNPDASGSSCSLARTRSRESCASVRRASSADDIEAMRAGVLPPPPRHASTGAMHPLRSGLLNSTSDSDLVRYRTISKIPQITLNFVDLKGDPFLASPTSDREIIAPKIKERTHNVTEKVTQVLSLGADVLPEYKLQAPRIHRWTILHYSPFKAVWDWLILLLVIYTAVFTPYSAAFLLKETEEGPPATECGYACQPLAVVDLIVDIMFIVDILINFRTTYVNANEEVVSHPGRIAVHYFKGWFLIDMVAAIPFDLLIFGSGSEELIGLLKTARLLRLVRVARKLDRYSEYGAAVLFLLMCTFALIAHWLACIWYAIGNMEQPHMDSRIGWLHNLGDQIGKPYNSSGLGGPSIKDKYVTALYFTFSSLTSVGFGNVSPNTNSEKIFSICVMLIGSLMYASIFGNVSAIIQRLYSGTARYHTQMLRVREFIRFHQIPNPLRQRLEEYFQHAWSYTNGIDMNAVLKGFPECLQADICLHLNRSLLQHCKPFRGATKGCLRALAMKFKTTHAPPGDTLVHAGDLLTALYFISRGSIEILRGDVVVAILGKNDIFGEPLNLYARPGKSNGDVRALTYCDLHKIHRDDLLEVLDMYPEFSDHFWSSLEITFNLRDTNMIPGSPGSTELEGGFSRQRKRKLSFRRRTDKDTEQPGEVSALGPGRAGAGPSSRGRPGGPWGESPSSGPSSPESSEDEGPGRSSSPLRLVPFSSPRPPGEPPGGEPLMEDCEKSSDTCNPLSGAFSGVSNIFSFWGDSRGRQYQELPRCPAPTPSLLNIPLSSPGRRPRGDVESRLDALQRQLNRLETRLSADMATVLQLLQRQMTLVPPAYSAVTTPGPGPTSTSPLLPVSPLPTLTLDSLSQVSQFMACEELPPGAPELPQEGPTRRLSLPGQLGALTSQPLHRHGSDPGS
Procedure, shortened: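 U2OS cells transduced with hERG via BacMam (MOI ~100), plated 2000/well, loaded with FluxOR thallium dye, compound ~10 min, then stimulation buffer; fluorescence decrease read kinetically; AC50 from Hill fits.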
On the % scale 0 is the no-effect control and ±100 the full control effect; potency means the concentration at half of the fitted maximal effect.

SMILES	activity change, negative = inhibition	Potency
CC(Oc1ccccc1)C(=O)N[C@@H]1C(=O)N2[C@@H]1SC(C)(C)[C@@H]2C(=O)O (some centres undefined)	-10.4% [at 20.6 µM]	
CC(=O)N(CC(C)C(=O)O)c1c(I)cc(I)c(N)c1I (centres undefined)	2.32% [at 20.6 µM]	
CO[C@H]1C=CO[C@@]2(C)Oc3c(C)c(O)c4c(O)c(c5c(c4c3C2=O)=NC2(CCN(CC(C)C)CC2)N=5)NC(=O)/C(C)=C\C=C/[C@H](C)[C@H](O)[C@@H](C)[C@@H](O)[C@@H](C)[C@H](OC(C)=O)[C@@H]1C	8.6%	
CC(C)C[C@@H]1NC(=O)[C@H](CCCN)NC(=O)[C@H](C(C)C)NC(=O)[C@@H]2CCCN2C(=O)[C@@H](Cc2ccccc2)NC(=O)[C@H](CC(C)C)NC(=O)[C@H](CCCN)NC(=O)[C@H](C(C)C)NC(=O)[C@@H]2CCCN2C(=O)[C@@H](Cc2ccccc2)NC1=O (cyclo(V[Orn]L[dF]PV[Orn]L[dF]P))	43%	
CN=C(NC#N)Nc1ccc(C2=NNC(=O)C[C@@H]2C)cc1	10.2%	
CNc1cc(OC)c(C(=O)N[C@H]2CCN(Cc3ccccc3)[C@H]2C)cc1Cl		12.6 µM (active)
O=S(=O)(O)c1ccc2c(N=Nc3ccc(S(=O)(=O)O)c4ccccc34)c(O)c(S(=O)(=O)O)cc2c1	28.4%	
C[C@]12C=CC(=O)N[C@@H]1CC[C@@H]1[C@@H]2CC[C@]2(C)[C@@H](C(=O)Nc3cc(C(F)(F)F)ccc3C(F)(F)F)CC[C@@H]12		2.51 µM (active)
CCC(=O)OCC(=O)[C@@]1(OC(=O)CC)[C@H](C)C[C@H]2[C@H]3[C@H]([C@@H](O)C[C@@]21C)[C@@]1(C)C=CC(=O)C=C1C[C@H]3Cl	18.2% [at 20.6 µM]	
